Data on 87 compounds can be found in ChEMBL document CHEMBL3988442, “University of Dundee, Small-Polar-MMV Screening Library” (2021).

Screen size: about 69,000 compounds; about 950 (1.4%) showed an effect of 50% or more. The full list was thinned out, with strong results kept by preference.

For this assay, the system named is Mycobacterium tuberculosis. Description: Cornell M. t heat shock assay. Also: in the data most compounds retested in dose-response had high values. The format is functional, organism-based. The arrangement: dose or concentration left out as unconfirmed.
With `O=C(O)C(F)(F)F.O=C(O)C(F)(F)F.c1cncc(C2COC3(CCN(Cc4nccs4)CC3)C2)c1` (configuration not stated), the “Percent Effect” value was -9.404%.

In the case of `Cn1cc(CN2CC[C@]3(C[C@H](Oc4ccccn4)CO3)C2)cn1.O=C(O)C(F)(F)F.O=C(O)C(F)(F)F`, the “Percent Effect” value amounted to 21.89%.

As for `CCc1cn[nH]c1C1CCN(c2cc(C)c3ccc(OC)cc3n2)CC1`, the “Percent Effect” value came to -17.8%.

For `CCC(=O)N1CCC2(CC1)c1nc[nH]c1CCN2S(C)(=O)=O`, the “Percent Effect” value is listed as -7.001%.

Turning to `CN(C)C(=O)[C@@]12CCO[C@@H]1CCN(Cc1ccc3c(c1)OCO3)C2.O=C(O)C(F)(F)F`, the “Percent Effect” value is reported as 4.753%.

Take `CCCc1nc(N2CCCCCC2)c2c(n1)c(C)nn2CC`: the “Percent Effect” value was 50.35%.

As to `CCC(CN1CCCCC1)NC(=O)C1(c2ccc(F)cc2)CC1.O=C(O)CC(O)(CC(=O)O)C(=O)O` (configuration not stated), the “Percent Effect” value is given as -8.056%.

As to `C1CC(CN2CCc3c(nnn3CC3CC3)C2COCC2CC2)C1.O=C(O)C(F)(F)F` (configuration not stated), the “Percent Effect” value is -20.7%.

Turning to `CCOCC1c2c(ncn2C)CCN1C(=O)c1cscn1` (configuration not stated), the “Percent Effect” value is listed as 57.96%.

Consider `Cc1ncc(CN2CCc3c(nc(-c4ccccn4)[nH]c3=O)C2)n1C`, for which the “Percent Effect” value worked out at 8.847%.

For the compound `CC(c1cn2ccsc2n1)N1Cc2ncccc2C1=O` (configuration not stated), the “Percent Effect” value is reported as -27.43%.

On to `Cc1ccc(CN2CCC(O)(Cn3ccc4ncccc43)CC2)o1.Cl`, for which the “Percent Effect” value turned out to be -13.38%.

As to `CN1CCOCC2(CCCN(C(=O)c3ccc(-n4cccc4)cc3)C2)C1.O=C(O)C(F)(F)F` (configuration not stated), the “Percent Effect” value is recorded as -38%.

Regarding `CC(C)c1nc(N2CCC(N3CCCC(O)C3)CC2)c2cnn(C)c2n1` (configuration not stated), the “Percent Effect” value stood at -1.228%.

For the compound `COCCNC(=O)c1cn(C(C)(C)C)c2ncccc12`, the “Percent Effect” value came out at 84.66%.

As for `CC(=O)Nc1ccc(OCc2noc(C(=O)N3CCCCCC3)n2)cc1`, the “Percent Effect” value is given as 51.07%.

On to `CCn1cc(CNc2ccc(N(C)CCOC)cn2)cn1`, for which the “Percent Effect” value is listed as 57.45%.

On to `CCC(C)[C@H](N)c1nnc(SCC(=O)Nc2ccc(Br)cc2)o1.Cl` (some centres not stated), for which the “Percent Effect” value turned out to be -9.343%.

On to `CCCN1CCN(Cc2cc(Cl)cc(Cl)c2)[C@H]2CS(=O)(=O)C[C@H]21`, for which the “Percent Effect” value amounted to 31.79%.

As to `CC1CN(CC(=O)NC2CCCC2)CCN1c1ccc2nncn2n1` (configuration not stated), the “Percent Effect” value was 176.2%.

For the compound `CC(C)CN(Cc1nc2c(cnn2C)c(=O)[nH]1)C(C)C`, the “Percent Effect” value stood at 9.965%.

In the case of `CCc1ccc2c(C3CN(C(C)=O)C3)ncn2c1`, the “Percent Effect” value came out at -5.457%.

For `CC(C)c1nc(CN2CCc3onc(-c4cccc(F)c4)c3C2)no1`, the “Percent Effect” value is 35.68%.

In the case of `CCS(=O)(=O)Nc1cnn(Cc2cccc(C)c2)c1`, the “Percent Effect” value was found to be -6.735%.

Consider `Cc1ccc(N2CCN(C(=O)CN3C[C@@H]4CC[C@H]3C4)CC2=O)cc1`, for which the “Percent Effect” value is -8.228%.

On to `CS(=O)(=O)N1CC(=O)N(CCCc2ccccc2)CC(O)C1` (configuration not stated), for which the “Percent Effect” value was -9.009%.

With `CCc1nc(-c2ccnc(N3CCNCC3)n2)no1.Cl.Cl`, the “Percent Effect” value came to -8.056%.

Turning to `Cc1nn(C)c(Cl)c1CNCc1cccnc1N1CCN(C)CC1.Cl`, the “Percent Effect” value is given as -22.17%.

Take `Cc1ccc(C(=O)N2CCc3ncnc(-c4cnn(C)c4)c3CC2)cn1.O=C(O)C(F)(F)F`: the “Percent Effect” value is given as -33.4%.

For the compound `Cc1cc(NCCN)nc(-c2ccccc2O)n1`, the “Percent Effect” value is 74.35%.

For the compound `Cc1cccc(CC(=O)N2CCN(c3nccn3C)CC2)c1.Cl`, the “Percent Effect” value is recorded as -13.18%.

On to `COc1cc(N2CC[C@H]3O[C@@H](C(=O)NC4CCCC4)CC[C@H]32)ncn1.O=C(O)C(F)(F)F`, for which the “Percent Effect” value is -0.9791%.

With `CC(=O)N1N=C(c2cccs2)OC1C(=O)Nc1ccccc1` (configuration not stated), the “Percent Effect” value is listed as 6.727%.

For `COc1ccc(CN(C)C(=O)c2nnc(CN(C)C)o2)cc1`, the “Percent Effect” value is on record as -15.5%.

In the case of `CCCNC(=O)CCNc1cncc(-n2nc(C)cc2C)n1`, the “Percent Effect” value was -16.72%.

Regarding `c1ccc(Oc2ccc(OC34CCCN(CC3)C4)cc2)cc1` (configuration not stated), the “Percent Effect” value is recorded as 98.13%.

Take `Fc1ccccc1CC1CCN(Cc2ccccn2)CC1`: the “Percent Effect” value was 54.97%.

Consider `COc1cccc(CNC2CCCOc3cc(C)ccc32)n1` (configuration not stated), for which the “Percent Effect” value is -23.35%.

Regarding `Cc1ncsc1CN1CCOC(C)(C(=O)N(C)C)C1` (configuration not stated), the “Percent Effect” value is reported as -16.31%.

`COc1ccc(N2CCN(C(=O)Cn3nccc3C)CC2(C)C)cc1`: the “Percent Effect” value is listed as 16.6%.

For `O=C(NCc1cnc2n1CCN(CC1CC1)C2)C1CC1.O=C(O)C(F)(F)F`, the “Percent Effect” value is on record as -32.01%.

In the case of `CN(Cc1nc(COc2ccccc2)no1)CC1Cc2ccccc2O1` (configuration not stated), the “Percent Effect” value is reported as 29.18%.

Consider `Cc1ccc(N2C[C@@H]3OCCN(CC4CC4)[C@@H]3C2)nn1.O=C(O)C(F)(F)F`, for which the “Percent Effect” value is 21.44%.

Regarding `OCC1N(Cc2ccc(F)cc2)[C@H]2CC[C@]1(O)CC2` (some centres not stated), the “Percent Effect” value is listed as 36.63%.

Regarding `CN(Cc1ccccc1OC(F)(F)F)C(=O)C1CC1`, the “Percent Effect” value is 6.346%.

Take `O=C(O)C(F)(F)F.O=C(O)C(F)(F)F.O=C(O)C(F)(F)F.O=C1C[C@H]2[C@@H](CCN2Cc2ccccn2)N1CCN1CCOCC1`: the “Percent Effect” value is listed as -15.17%.

`Cc1nnc(NCc2ccccc2Cl)c(C#N)c1C`: the “Percent Effect” value was found to be 29.74%.

Turning to `CC(C)CC(NCc1cccs1)c1ccccn1` (configuration not stated), the “Percent Effect” value came to 99.48%.

Turning to `COCC(=O)N1CCC(=O)N(C2CCCC2)Cc2cc(F)ccc21`, the “Percent Effect” value is reported as 44.15%.

For `O=C(Cc1ccccn1)N1CCN2C[C@H](Oc3cccc(F)c3)C[C@H]2C1.O=C(O)C(F)(F)F.O=C(O)C(F)(F)F`, the “Percent Effect” value was determined as -12.23%.

Take `CC1CCN(CCCNC(=O)NC(C)c2nncn2C)CC1` (configuration not stated): the “Percent Effect” value is on record as 68.75%.

For the compound `Cc1cc(=O)[nH]c(-n2nc(C)c(CCC(=O)NCc3cccs3)c2C)n1`, the “Percent Effect” value is 102.2%.

`Cn1cc(CN2CCC(F)(F)C3(CCN(c4ncccn4)C3)C2)cn1.O=C(O)C(F)(F)F.O=C(O)C(F)(F)F` (configuration not stated): the “Percent Effect” value is -18.65%.

With `CSCCC(O)C(=O)N1CCN(Cc2cccc(Cl)c2)CC1` (configuration not stated), the “Percent Effect” value was 31.13%.

Take `CC(C)(C)c1cc(CN2C[C@@H]3CC[C@H](C2)N(Cc2ccccn2)C3)n[nH]1`: the “Percent Effect” value is 82.46%.

Regarding `Cc1cncc(C(=O)N2C[C@H]3CCC[C@@]3(COc3ccccn3)C2)c1.O=C(O)C(F)(F)F.O=C(O)C(F)(F)F`, the “Percent Effect” value was -23.58%.

For `Cc1cccc(C2CCCN2S(=O)(=O)N(C)C)n1` (configuration not stated), the “Percent Effect” value is recorded as -7.65%.

Take `CC(NC(=O)NCCCN1CCCCCC1)c1nncn1C` (configuration not stated): the “Percent Effect” value was 12.17%.

Regarding `Cc1ccc(CNC2CCc3[nH]c(=O)ccc3C2)cc1C.O=C(O)C(F)(F)F` (configuration not stated), the “Percent Effect” value stood at -33.52%.

Consider `Cc1cnn(CC2CN(Cc3nccn3CC(F)(F)F)CCO2)c1` (configuration not stated), for which the “Percent Effect” value is reported as -15.97%.

As for `CCCS(=O)(=O)N1CCC2(CC1)CN(CC1CCOC1)c1ccccc12.O=C(O)C(F)(F)F` (configuration not stated), the “Percent Effect” value is listed as 28.34%.

Regarding `Cc1n[nH]c(C(=O)NCc2ccnc(OCC(F)(F)F)c2)c1Br`, the “Percent Effect” value came to 65.15%.

Regarding `O=C(O)c1cccc(CN2CCCC(c3ccn[nH]3)C2)c1` (configuration not stated), the “Percent Effect” value came out at -8.776%.

With `CNc1cncc(C2CCCN2Cc2ccnc(C)n2)n1` (configuration not stated), the “Percent Effect” value is given as -20.32%.

Consider `c1ccc2c(c1)CN(c1ncnc3sc4c(c13)CCNC4)CCO2`, for which the “Percent Effect” value is recorded as 1.883%.

As for `CCCC(O)CN1CCC(=O)N(CC2CC2)Cc2cc3c(cc21)OCO3` (configuration not stated), the “Percent Effect” value amounted to 15.68%.

Take `CN(C)CCN1CCCC12CCCN(C(=O)c1cccnc1)C2.O=C(O)C(F)(F)F.O=C(O)C(F)(F)F` (configuration not stated): the “Percent Effect” value is reported as -7.014%.

For the compound `O=C(c1nc(COc2ccc3c(c2)OCO3)no1)N1CCCC1`, the “Percent Effect” value is on record as 24.96%.

With `O=C(Cc1ccccc1)N1CC[C@H]2[C@@H]1CCC(=O)N2Cc1ccncc1.O=C(O)C(F)(F)F`, the “Percent Effect” value stood at -22.84%.

Regarding `Cc1cc(C(F)(F)F)nc(CCNC(C)Cn2nc(C)cc2C)n1` (configuration not stated), the “Percent Effect” value is 1.181%.

With `CN(Cc1cc2n(n1)CCNC2)Cc1n[nH]c2c1CCCCC2`, the “Percent Effect” value is given as -10.71%.

Regarding `O=C(O)C(F)(F)F.O=C(c1ccco1)N1C[C@@H]2OCCN(c3ncccn3)[C@@H]2C1`, the “Percent Effect” value came out at -4.269%.

Turning to `CC(NCCn1c(=O)oc2ccccc21)c1ccccn1` (configuration not stated), the “Percent Effect” value is recorded as 5.47%.

Consider `COc1ccc(CN2CCc3nc(C4CCCCN4C)ncc3C2)cc1` (configuration not stated), for which the “Percent Effect” value is reported as 25.26%.

Turning to `CN(C)Cc1nc(C(=O)N2CCCC(COc3ccc(F)cc3)C2)cs1` (configuration not stated), the “Percent Effect” value is recorded as -4.47%.

As to `Cl.O[C@@H]1CN(Cc2ccc(F)c(F)c2)CC[C@H]1NCc1ccccn1`, the “Percent Effect” value is given as -13.15%.

Turning to `Cc1ccccc1-n1cc(-c2ccnc(N3CCCC(O)C3)n2)cn1` (configuration not stated), the “Percent Effect” value is 0.7216%.

Regarding `Fc1cccc(CN2C[C@@H]3CN(Cc4ccccn4)C[C@@H]3C2)c1.O=C(O)C(F)(F)F.O=C(O)C(F)(F)F`, the “Percent Effect” value is reported as 35.12%.

Consider `CCC(C)NC(=O)Cn1c(Nc2cc(C)cc(C)c2)nc(C)cc1=O` (configuration not stated), for which the “Percent Effect” value turned out to be 104.5%.

Turning to `COCC(=O)N1CCN(Cc2cccnc2)c2ncccc2C1.O=C(O)C(F)(F)F.O=C(O)C(F)(F)F`, the “Percent Effect” value is given as -17.68%.

Turning to `O=C(Nc1cccnc1-n1cc(Cl)cn1)C1CCCC1`, the “Percent Effect” value is reported as 16.14%.

With `CCc1ccsc1C(=O)N1CCN(CC(O)CC)CC1` (configuration not stated), the “Percent Effect” value turned out to be 21.24%.

`Cc1cc(Nc2cnccn2)nc(C2CCCN(CCO)C2)n1` (configuration not stated): the “Percent Effect” value is reported as 103.5%.

On to `O=C(NCC1CC1)[C@H]1C[C@H]2OCC[C@H]2N(CCc2ccccc2)C1.O=C(O)C(F)(F)F`, for which the “Percent Effect” value is -0.2328%.

Take `CCCc1nc(NCCCO)c2c(n1)c(C)nn2CC`: the “Percent Effect” value is given as 24.94%.

As for `CCn1cc(S(=O)(=O)N(C)Cc2c(Br)cnn2CC)c(C)n1`, the “Percent Effect” value is listed as -19.54%.

In the case of `COC1CN(C(=O)CC(C)(C)C)CCC(=O)N(C)c2ccccc21` (configuration not stated), the “Percent Effect” value is given as 48.93%.
